In PubChem BioAssay (NCI):
About 79,000 compounds went through this panel and 15% of them were active in at least one assay; those are over-represented in the sample as a whole. Active and inactive are the calls of the source. Rule as the data show it: active = growth inhibition above about 70%; inactive = the rest.

Assays:
[1] = NCI Yeast Anticancer Drug Screen. Data for the rad52 strain (AID 147);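 also: 0% = growth of vehicle-treated control cultures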; details: S. cerevisiae rad52 mutant growth inhibition, stronger effect = higher value
Summary of the method: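 Inhibition of yeast growth, referenced to vehicle controls, was the measured output for a strain with defective DNA damage repair.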

[2] = NCI Yeast Anticancer Drug Screen. Data for the wt1 strain (AID 149);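 also: 0% = growth of vehicle-treated wt1 cultures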; details: S. cerevisiae wt1 strain (SPY 50644) growth inhibition, stronger effect = higher value
Summary of the method: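 Measured: growth of wt1 yeast under compound versus vehicle treatment, reported as inhibition.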

[3] = NCI Yeast Anticancer Drug Screen. Data for the rad50EPP+ strain (AID 151);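 also: 0% = growth of vehicle-treated control cultures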; details: S. cerevisiae rad50 mutant strain, stronger effect = higher value
Summary of the method: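 Genetically defined yeast (rad50EPP+, DNA damage repair alteration) is grown with compound, and inhibition of growth is expressed relative to vehicle-treated controls.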

[4] = NCI Yeast Anticancer Drug Screen. Data for the rad50 strain (AID 155);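 also: 0% = growth of vehicle-only cultures of the same strain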; details: S. cerevisiae rad50 strain growth inhibition, stronger effect = higher value
Summary of the method: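 Growth of the mutant yeast was measured after compound exposure and referenced to vehicle-treated cultures.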

[5] = NCI Yeast Anticancer Drug Screen. Data for the mec2-1 strain (AID 157); details: S. cerevisiae mec2-1 strain, stronger effect = higher value
Summary of the method: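 Each compound was tested on mec2-1 yeast, a strain altered in DNA damage repair or cell cycle control. Growth inhibition is reported relative to vehicle.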

[6] = NCI Yeast Anticancer Drug Screen. Data for the rad14 strain (AID 159);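 also: 0% = growth of vehicle-treated control cultures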; details: S. cerevisiae rad14 strain growth inhibition, stronger effect = higher value
Summary of the method: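 Here, inhibition of yeast growth was measured after compound exposure, using a strain with a genetic defect in DNA damage repair and vehicle-treated cultures as the reference.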

[7] = NCI Yeast Anticancer Drug Screen. Data for the sgs1 mgt1 strain (AID 161);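 also: 0% = growth of cultures given vehicle only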; details: S. cerevisiae sgs1 mgt1 strain, stronger effect = higher value
Summary of the method: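 Test agents were incubated with a DNA-repair-mutant yeast strain. Growth was then read and compared against vehicle-treated controls.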

[8] = NCI Yeast Anticancer Drug Screen. Data for the cln2 rad14 strain (AID 165);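 also: 0% = growth equal to vehicle treated cultures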; details: S. cerevisiae cln2 rad14 strain, stronger effect = higher value
Summary of the method: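 Test compounds were added to cln2 rad14 yeast cultures; inhibition of growth was then determined by comparison with vehicle treatment.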

[9] = NCI Yeast Anticancer Drug Screen. Data for the bub3 strain (AID 167); details: S. cerevisiae bub3 mutant strain, stronger effect = higher value
Summary of the method: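 Whole-cell yeast assay. The mutant strain was incubated with compounds, and growth inhibition was determined by comparison with vehicle-treated cells.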

[10] = NCI Yeast Anticancer Drug Screen. Data for the mlh1 strain (AID 171);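 also: 0% = growth of vehicle-treated control cultures of the same strain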; details: S. cerevisiae mlh1 strain growth inhibition, stronger effect = higher value
Summary of the method: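 Inhibition values reflect reduced yeast growth in the presence of compound, referenced to vehicle controls, using a strain chosen for its alteration in DNA repair or cell cycle control.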

[11] = NCI Yeast Anticancer Drug Screen. Data for the sgs1 strain (AID 173);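 also: 0% = growth of vehicle-only control cultures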; details: S. cerevisiae sgs1 mutant, stronger effect = higher value
Summary of the method: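 Vehicle-treated cultures served as reference for growth inhibition of a yeast strain altered in DNA damage repair or cell cycle control after compound exposure.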

[12] = NCI Yeast Anticancer Drug Screen. Data for the mlh1 rad18 strain (AID 175); details: S. cerevisiae mlh1 rad18 strain growth inhibition, stronger effect = higher value
Summary of the method: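 Inhibition values reflect reduced growth of mutant yeast versus vehicle-treated controls following compound exposure; the mutations affect DNA damage repair.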

[13] = NCI Yeast Anticancer Drug Screen. Data for the mgt1 strain (AID 153); details: S. cerevisiae mgt1 mutant growth inhibition, stronger effect = higher value
Summary of the method: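 In the mgt1 strain, test compounds were added and growth inhibition was determined relative to vehicle-treated controls.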

[14] = NCI Yeast Anticancer Drug Screen. Data for the CLN2oe strain (AID 163);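 also: 0% = growth of vehicle-only control cultures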; details: S. cerevisiae CLN2oe strain, stronger effect = higher value
Summary of the method: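 First, the altered yeast strain was treated with each compound; second, its growth was measured; finally, inhibition was derived by comparison with vehicle controls.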

[15] = NCI Yeast Anticancer Drug Screen. Data for the wt2 strain (AID 169);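 also: 0% = growth of vehicle-treated yeast cultures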; details: S. cerevisiae wt2 strain growth inhibition, stronger effect = higher value
Summary of the method: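 The panel's yeast strains carry defined changes in DNA repair or cell cycle genes. Each strain is grown with compound, and growth loss is scored relative to vehicle.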

[16] = at 5.0 µM (retest, dose inferred, filed as 0.5)
[17] = at 50.0 µM (retest, dose inferred, filed as 5.0)

Measured: growth inhibition

CC1CN(/N=C\c2ccc([N+](=O)[O-])o2)C(=O)O1 (stereo unspecified)
inactive: [1]; at 1.2 µM 1% | [1]; at 3.7 µM 3% | [1]; at 11.0 µM 9% | [1]; at 33.0 µM 19% | [1]; at 100.0 µM 59% | [2]; at 1.2 µM -2% | [2]; at 3.7 µM -2% | [2]; at 11.0 µM -2% | [2]; at 33.0 µM 1% | [2]; at 100.0 µM 10% | [3]; at 1.2 µM 0% | [3]; at 3.7 µM -1% | [3]; at 11.0 µM 4% | [3]; at 33.0 µM 15% | [3]; at 100.0 µM 48% | [4]; at 1.2 µM 9% | [4]; at 3.7 µM 46% | [4]; [16] 8% | [4]; at 11.0 µM 32% | [4]; at 33.0 µM 24% | [4]; [17] 53% | [5]; at 1.2 µM 2% | [5]; at 3.7 µM 4% | [5]; [16] -25% | [5]; at 11.0 µM 6% | [5]; at 33.0 µM 12% | [5]; [17] 46% | [5]; at 50.0 µM 20.6% | [5]; at 100.0 µM 45% | [6]; at 1.2 µM 0% | [6]; at 3.7 µM -3% | [6]; at 11.0 µM -2% | [6]; at 33.0 µM 10% | [6]; at 100.0 µM 47% | [7]; [16] 27% | [8]; [16] -3% | [8]; [17] 45% | [8]; at 50.0 µM 18.9% | [9]; at 1.2 µM -1% | [9]; at 3.7 µM 3% | [9]; [16] -8% | [9]; at 11.0 µM 0% | [9]; at 33.0 µM 2% | [9]; [17] 14% | [9]; at 50.0 µM 14.1% | [9]; at 100.0 µM 9% | [10]; at 1.2 µM 0% | [10]; at 3.7 µM -2% | [10]; at 11.0 µM -1% | [10]; at 33.0 µM 3% | [10]; at 100.0 µM 16% | [11]; at 1.2 µM 7% | [11]; at 3.7 µM 11% | [11]; at 11.0 µM 27% | [11]; at 33.0 µM 56% | [12]; [16] 18%
active: [4]; at 50.0 µM 75.7% | [4]; at 100.0 µM 72% | [7]; [17] 83% | [7]; at 50.0 µM 86.1% | [11]; at 100.0 µM 87% | [12]; [17] 71% | [12]; at 50.0 µM 85.8%

Clc1ccc(/C(=C\c2ccccc2)Cn2ccnc2)cc1
inactive: [1]; at 1.2 µM 18% | [1]; at 3.7 µM 34% | [1]; at 11.0 µM 53% | [3]; at 1.2 µM 26% | [3]; at 3.7 µM 54% | [13]; at 1.2 µM 14% | [13]; at 3.7 µM 22% | [13]; at 11.0 µM 60% | [4]; at 1.2 µM 22% | [4]; at 3.7 µM 34% | [4]; [16] 52% | [4]; at 11.0 µM 54% | [5]; at 1.2 µM 11% | [5]; at 3.7 µM 21% | [5]; [16] -14% | [5]; at 11.0 µM 37% | [5]; at 33.0 µM 54% | [5]; at 100.0 µM 67% | [6]; at 1.2 µM 38% | [6]; at 3.7 µM 51% | [6]; at 11.0 µM 68% | [7]; [16] 30% | [14]; at 1.2 µM 11% | [14]; at 3.7 µM 21% | [14]; at 11.0 µM 48% | [8]; [16] 26% | [9]; at 1.2 µM 10% | [9]; at 3.7 µM 32% | [9]; [16] 51% | [9]; at 11.0 µM 44% | [15]; at 1.2 µM 20% | [15]; at 3.7 µM 29% | [15]; at 11.0 µM 46% | [15]; at 33.0 µM 54% | [10]; at 1.2 µM 5% | [10]; at 3.7 µM 19% | [10]; at 11.0 µM 39% | [10]; at 33.0 µM 51% | [11]; at 1.2 µM 44% | [11]; at 3.7 µM 54% | [11]; at 11.0 µM 69% | [12]; [16] 42%
active: [1]; at 33.0 µM 86% | [1]; at 100.0 µM 76% | [3]; at 11.0 µM 92% | [3]; at 33.0 µM 95% | [3]; at 100.0 µM 96% | [13]; at 33.0 µM 71% | [13]; at 100.0 µM 87% | [4]; at 33.0 µM 84% | [4]; [17] 92% | [4]; at 50.0 µM 79% | [4]; at 100.0 µM 85% | [5]; [17] 88% | [5]; at 50.0 µM 82.3% | [6]; at 33.0 µM 81% | [6]; at 100.0 µM 80% | [7]; [17] 95% | [7]; at 50.0 µM 79.7% | [14]; at 33.0 µM 75% | [14]; at 100.0 µM 74% | [8]; [17] 92% | [8]; at 50.0 µM 73.2% | [9]; at 33.0 µM 72% | [9]; [17] 97% | [9]; at 50.0 µM 88.2% | [9]; at 100.0 µM 89% | [15]; at 100.0 µM 77% | [10]; at 100.0 µM 74% | [11]; at 33.0 µM 90% | [11]; at 100.0 µM 83% | [12]; [17] 94% | [12]; at 50.0 µM 78.6%

Cc1cc(O)c(C(C)C)cc1SC#N
active: [1]; at 100.0 µM 98% | [2]; at 100.0 µM 99% | [13]; at 100.0 µM 99% | [4]; [16] 91% | [4]; [17] 98% | [4]; at 50.0 µM 89.1% | [4]; at 100.0 µM 98% | [5]; [16] 96% | [5]; [17] 99% | [5]; at 50.0 µM 91.1% | [5]; at 100.0 µM 98% | [6]; at 100.0 µM 99% | [7]; [17] 97% | [7]; at 50.0 µM 91.9% | [8]; [17] 98% | [8]; at 50.0 µM 90.3% | [9]; [16] 72% | [9]; at 11.0 µM 91% | [9]; [17] 98% | [9]; at 50.0 µM 90.5% | [9]; at 100.0 µM 98% | [15]; at 100.0 µM 98% | [10]; at 100.0 µM 98%
inactive: [1]; at 1.2 µM 2% | [1]; at 3.7 µM -12% | [1]; at 11.0 µM 62% | [1]; at 33.0 µM 34% | [2]; at 1.2 µM -15% | [2]; at 3.7 µM 1% | [2]; at 11.0 µM 43% | [2]; at 33.0 µM 36% | [13]; at 1.2 µM -3% | [13]; at 3.7 µM -13% | [13]; at 11.0 µM 54% | [13]; at 33.0 µM 40% | [4]; at 1.2 µM -24% | [4]; at 3.7 µM -15% | [4]; at 11.0 µM 67% | [4]; at 33.0 µM 19% | [5]; at 1.2 µM -26% | [5]; at 3.7 µM -25% | [5]; at 11.0 µM 68% | [5]; at 33.0 µM 24% | [6]; at 1.2 µM -4% | [6]; at 3.7 µM 0% | [6]; at 11.0 µM 55% | [6]; at 33.0 µM 46% | [7]; [16] -5% | [8]; [16] 65% | [9]; at 1.2 µM 3% | [9]; at 3.7 µM 50% | [9]; at 33.0 µM 34% | [15]; at 1.2 µM -11% | [15]; at 3.7 µM -24% | [15]; at 11.0 µM 52% | [15]; at 33.0 µM 36% | [10]; at 1.2 µM -19% | [10]; at 3.7 µM -5% | [10]; at 11.0 µM 58% | [10]; at 33.0 µM 33%
